# Data reported in PubChem BioAssay (Tox21).
# Results filed as inconclusive are left out. Where a call stands in place of a potency, no number is given. Activity calls are given as the source filed them. Calls come from the whole dose curve.
# Assay: qHTS assay to identify small molecule agonists of the AP-1 signaling pathway (AID 1159526)
# Conditions: ME-180 (cervical carcinoma) AP-1-bla reporter, beta-lactamase FRET ratio, 5 h; series mostly up to 76.8 µM
row,SMILES,Potency
1,O=C(CCCl)NCc1ccccc1,inactive
2,O=C(O[C@@H](C(=O)O)[C@@H](OC(=O)c1ccccc1)C(=O)O)c1ccccc1,inactive
3,Nc1cccc(S(=O)(=O)O)c1,inactive
4,CCOC(=O)c1ccccc1O,inactive
5,CCCOCCC,inactive
6,CC1(C)S[C@@H]2[C@H](NC(=O)C(C(=O)O)c3ccccc3)C(=O)N2[C@H]1C(=O)O (stereo partly drawn),inactive
7,Cc1cc(NS(=O)(=O)c2ccc(N)cc2)nc(C)n1,inactive
8,Cc1ccc(C)c(N)c1,inactive
9,Cc1cc(S(=O)(=O)O)c(N)cc1Cl,inactive
10,Cc1nnc(SCC2=C(C(=O)O)N3C(=O)[C@@H](NC(=O)Cn4cnnn4)[C@H]3SC2)s1,inactive
11,CC(C)(C)C1CCCCC1=O (stereo not drawn),inactive
12,CCCC(CCC)(C(=O)OCC)C(=O)OCC,inactive
13,CC(CNC1CCCCC1)OC(=O)c1ccccc1 (stereo not drawn),inactive
14,CCOc1ccc(OCC)c(Cl)c1,inactive
15,O=C(O)[C@@H]1CSCN1,inactive
16,CC1=C(O)C(=O)OC1C (stereo not drawn),inactive
17,Cc1ncc(CO)c(CN)c1O,inactive
18,O=S(=O)(O)C(F)(F)F,inactive
19,CN1CCN(c2c(F)cc3c(=O)c(C(=O)O)cn(CCF)c3c2F)CC1,inactive

row,SMILES,Potency
1,O=C(O)c1cccc(Cl)c1Cl,inactive
2,Cc1ccc([N+](=O)[O-])cc1Cl,inactive
3,NCCCN1CCN(CCCN)CC1,inactive
4,FC(F)(F)c1ccccc1,inactive
5,COC(=O)N[C@H](C(=O)N[C@@H](Cc1ccccc1)[C@@H](O)CN(Cc1ccc(-c2ccccn2)cc1)NC(=O)[C@@H](NC(=O)OC)C(C)(C)C)C(C)(C)C,inactive
6,OCCN1CCN(CCO)CC1,inactive
7,CCCCN1C[C@H](O)[C@@H](O)[C@H](O)[C@H]1CO,inactive
8,O=CCCc1ccccc1,inactive
9,CCN[C@H]1CN(CCCOC)S(=O)(=O)c2sc(S(N)(=O)=O)cc21,inactive
10,C=Cc1ccccc1,inactive
11,COc1cc(Cl)ccc1Cl,inactive
12,Cc1ccsc1C(=CCCN1CCC[C@@H](C(=O)O)C1)c1sccc1C,inactive
13,N#CSCC(=O)O,inactive
14,CC1(C)C(=O)N(Cl)C(=O)N1Br,inactive
15,CC(C)Nc1nc(N)nc(Cl)n1,inactive
16,CC(C)S,inactive
17,COc1cc(C)ccc1C(C)C,inactive
18,CCC1(C)NC(=O)NC1=O (stereo not drawn),inactive
19,C=C(C)C(=O)OCCOP(=O)(O)O,inactive
